# Data reported in the supplement of paper PMC4466140.
# B1: unnamed (peptide)
# chain: GATNNAPTLPKRKNP
# B2: unnamed (peptide)
# chain: PLQSKIPMLPSRRTM
# B3: unnamed (peptide)
# chain: QLLNPNRRAPRRPLS
# Biological target: AgAbp1
# Assay: SPOT peptide array binding signal intensity (averaged, normalized) (arbitrary units (background-subtracted, floor 0; scale differs between SH3 domains)); higher = stronger binding of the SH3 domain to the peptide
# Summary of the method: (§1)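 E. coli BL21(DE3) was used to express GST-fused SH3 domains from four yeast species, which were then purified on glutathione Sepharose. These were incubated at 10 μg/ml in TBS-based blocking buffer overnight at 4°C on cellulose membranes carrying synthetic 15-mer peptides, in which cysteines were replaced by serines. Binding signal is the replicate average of normalized, background-subtracted spot intensity, in arbitrary units that differ between domains.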
row,Binder,SPOT peptide array binding signal intensity
1,B1,94.5
2,B2,98.5

# Biological target: AgBbc1
# Assay: as above
# Summary of the method: as §1
row,Binder,SPOT peptide array binding signal intensity
1,B1,80.5
2,B2,267

# Biological target: AgBem1-D1
# Assay: as above
# Summary of the method: as §1
row,Binder,SPOT peptide array binding signal intensity
1,B1,15
2,B2,26.5

# Biological target: AgBzz1-D1
# Assay: as above
# Summary of the method: as §1
row,Binder,SPOT peptide array binding signal intensity
1,B1,60.2
2,B2,48

# Biological target: AgBzz1-D2
# Assay: as above
# Summary of the method: as §1
row,Binder,SPOT peptide array binding signal intensity
1,B1,21
2,B2,9

# Biological target: AgCyk3
# Assay: as above
# Summary of the method: as §1
row,Binder,SPOT peptide array binding signal intensity
1,B1,≤ 0
2,B2,3

# Biological target: AgFus1
# Assay: as above
# Summary of the method: as §1
row,Binder,SPOT peptide array binding signal intensity
1,B1,15.5
2,B2,98.5

# Biological target: AgHof1
# Assay: as above
# Summary of the method: as §1
row,Binder,SPOT peptide array binding signal intensity
1,B1,32.9
2,B2,211

# Biological target: AgHse1
# Assay: as above
# Summary of the method: as §1
row,Binder,SPOT peptide array binding signal intensity
1,B1,≤ 0
2,B2,300

# Biological target: AgLsb1
# Assay: as above
# Summary of the method: as §1
row,Binder,SPOT peptide array binding signal intensity
1,B1,11.4
2,B2,555

# Biological target: AgLsb4
# Assay: as above
# Summary of the method: as §1
row,Binder,SPOT peptide array binding signal intensity
1,B1,2730
2,B2,4990

# Biological target: AgMyo5
# Assay: as above
# Summary of the method: as §1
row,Binder,SPOT peptide array binding signal intensity
1,B1,≤ 0
2,B2,≤ 0

# Biological target: AgNbp2
# Assay: as above
# Summary of the method: as §1
row,Binder,SPOT peptide array binding signal intensity
1,B1,7.25
2,B2,302

# Biological target: AgRvs167
# Assay: as above
# Summary of the method: as §1
row,Binder,SPOT peptide array binding signal intensity
1,B1,47.3
2,B2,483

# Biological target: AgSho1
# Assay: as above
# Summary of the method: as §1
row,Binder,SPOT peptide array binding signal intensity
1,B1,3.75
2,B2,131

# Biological target: AgSla1-D1-D2
# Assay: as above
# Summary of the method: as §1
row,Binder,SPOT peptide array binding signal intensity
1,B1,7
2,B2,28

# Biological target: AgSla1-D3
# Assay: as above
# Summary of the method: as §1
row,Binder,SPOT peptide array binding signal intensity
1,B1,0.75
2,B2,6.5

# Biological target: CaAbp1-D1
# Assay: as above
# Summary of the method: as §1
row,Binder,SPOT peptide array binding signal intensity
1,B1,131
2,B2,470

# Biological target: CaAbp1-D2
# Assay: as above
# Summary of the method: as §1
row,Binder,SPOT peptide array binding signal intensity
1,B1,155
2,B2,342

# Biological target: CaBbc1
# Assay: as above
# Summary of the method: as §1
row,Binder,SPOT peptide array binding signal intensity
1,B1,532
2,B2,694

# Biological target: CaBem1-D1
# Assay: as above
# Summary of the method: as §1
row,Binder,SPOT peptide array binding signal intensity
1,B1,6
2,B2,10.5

# Biological target: CaBzz1-D1
# Assay: as above
# Summary of the method: as §1
row,Binder,SPOT peptide array binding signal intensity
1,B1,232
2,B2,274

# Biological target: CaBzz1-D2
# Assay: as above
# Summary of the method: as §1
row,Binder,SPOT peptide array binding signal intensity
1,B1,≤ 0
2,B2,224

# Biological target: CaCyk3
# Assay: as above
# Summary of the method: as §1
row,Binder,SPOT peptide array binding signal intensity
1,B1,2.75
2,B2,18.5

# Biological target: CaFus1
# Assay: as above
# Summary of the method: as §1
row,Binder,SPOT peptide array binding signal intensity
1,B1,≤ 0
2,B2,897

# Biological target: CaHof1
# Assay: as above
# Summary of the method: as §1
row,Binder,SPOT peptide array binding signal intensity
1,B1,1.25
2,B2,1

# Biological target: CaHse1
# Assay: as above
# Summary of the method: as §1
row,Binder,SPOT peptide array binding signal intensity
1,B1,2.25
2,B2,195

# Biological target: CaLsb1
# Assay: as above
# Summary of the method: as §1
row,Binder,SPOT peptide array binding signal intensity
1,B1,0.5
2,B2,18.2

# Biological target: CaLsb4
# Assay: as above
# Summary of the method: as §1
row,Binder,SPOT peptide array binding signal intensity
1,B1,4150
2,B2,5220

# Biological target: CaMyo5
# Assay: as above
# Summary of the method: as §1
row,Binder,SPOT peptide array binding signal intensity
1,B1,3
2,B2,30

# Biological target: CaNbp2
# Assay: as above
# Summary of the method: as §1
row,Binder,SPOT peptide array binding signal intensity
1,B1,≤ 0
2,B2,881
3,B3,2950

# Biological target: CaRvs167
# Assay: as above
# Summary of the method: as §1
row,Binder,SPOT peptide array binding signal intensity
1,B1,125
2,B2,1060
3,B3,28.8

# Biological target: CaRvs167-3
# Assay: as above
# Summary of the method: as §1
row,Binder,SPOT peptide array binding signal intensity
1,B1,3.25
2,B2,4
3,B3,5.25

# Biological target: CaSho1
# Assay: as above
# Summary of the method: as §1
row,Binder,SPOT peptide array binding signal intensity
1,B1,≤ 0
2,B2,400
3,B3,72

# Biological target: CaSla1-D1-D2
# Assay: as above
# Summary of the method: as §1
row,Binder,SPOT peptide array binding signal intensity
1,B1,47
2,B2,1030
3,B3,1270

# Biological target: CaSla1-D3
# Assay: as above
# Summary of the method: as §1
row,Binder,SPOT peptide array binding signal intensity
1,B1,≤ 0
2,B2,332
3,B3,0.25

# Biological target: ScAbp1
# Assay: as above
# Summary of the method: as §1
row,Binder,SPOT peptide array binding signal intensity
1,B1,120
2,B2,34.5
3,B3,73

# Biological target: ScBbc1
# Assay: as above
# Summary of the method: as §1
row,Binder,SPOT peptide array binding signal intensity
1,B1,7.12
2,B2,246
3,B3,271

# Biological target: ScBem1-D1
# Assay: as above
# Summary of the method: as §1
row,Binder,SPOT peptide array binding signal intensity
1,B1,≤ 0
2,B2,2
3,B3,45

# Biological target: ScBzz1-D1
# Assay: as above
# Summary of the method: as §1
row,Binder,SPOT peptide array binding signal intensity
1,B1,10.5
2,B2,≤ 0
3,B3,56

# Biological target: ScBzz1-D2
# Assay: as above
# Summary of the method: as §1
row,Binder,SPOT peptide array binding signal intensity
1,B1,12.5
2,B2,27
3,B3,30.5

# Biological target: ScCyk3
# Assay: as above
# Summary of the method: as §1
row,Binder,SPOT peptide array binding signal intensity
1,B1,≤ 0
2,B2,9
3,B3,65

# Biological target: ScFus1
# Assay: as above
# Summary of the method: as §1
row,Binder,SPOT peptide array binding signal intensity
1,B1,6.5
2,B2,218
3,B3,104

# Biological target: ScHof1
# Assay: as above
# Summary of the method: as §1
row,Binder,SPOT peptide array binding signal intensity
1,B1,0.25
2,B2,79
3,B3,≤ 0

# Biological target: ScHse1
# Assay: as above
# Summary of the method: as §1
row,Binder,SPOT peptide array binding signal intensity
1,B1,27.2
2,B2,127
3,B3,779

# Biological target: ScLsb1
# Assay: as above
# Summary of the method: as §1
row,Binder,SPOT peptide array binding signal intensity
1,B1,242
2,B2,287
3,B3,37.2

# Biological target: ScLsb2
# Assay: as above
# Summary of the method: as §1
row,Binder,SPOT peptide array binding signal intensity
1,B1,3.5
2,B2,629
3,B3,370

# Biological target: ScLsb3
# Assay: as above
# Summary of the method: as §1
row,Binder,SPOT peptide array binding signal intensity
1,B1,4610
2,B2,5990
3,B3,808

# Biological target: ScLsb4
# Assay: as above
# Summary of the method: as §1
row,Binder,SPOT peptide array binding signal intensity
1,B1,2740
2,B2,2850
3,B3,31

# Biological target: ScMyo3
# Assay: as above
# Summary of the method: as §1
row,Binder,SPOT peptide array binding signal intensity
1,B1,≤ 0
2,B2,≤ 0
3,B3,70.5

# Biological target: ScMyo5
# Assay: as above
# Summary of the method: as §1
row,Binder,SPOT peptide array binding signal intensity
1,B1,≤ 0
2,B2,≤ 0
3,B3,122

# Biological target: ScNbp2
# Assay: as above
# Summary of the method: as §1
row,Binder,SPOT peptide array binding signal intensity
1,B1,4.5
2,B2,760
3,B3,6040

# Biological target: ScPex13
# Assay: as above
# Summary of the method: as §1
row,Binder,SPOT peptide array binding signal intensity
1,B1,182
2,B2,945
3,B3,50.5

# Biological target: ScRvs167
# Assay: as above
# Summary of the method: as §1
row,Binder,SPOT peptide array binding signal intensity
1,B1,960
2,B2,2220
3,B3,93.5

# Biological target: ScSho1
# Assay: as above
# Summary of the method: as §1
row,Binder,SPOT peptide array binding signal intensity
1,B1,≤ 0
2,B2,586
3,B3,271

# Biological target: ScSla1-D1-D2
# Assay: as above
# Summary of the method: as §1
row,Binder,SPOT peptide array binding signal intensity
1,B1,20.8
2,B2,999
3,B3,247

# Biological target: ScSla1-D3
# Assay: as above
# Summary of the method: as §1
row,Binder,SPOT peptide array binding signal intensity
1,B1,≤ 0
2,B2,514
3,B3,17.2

# Biological target: SpAbp1-D1
# Assay: as above
# Summary of the method: as §1
row,Binder,SPOT peptide array binding signal intensity
1,B1,102
2,B2,149
3,B3,90

# Biological target: SpBbc1
# Assay: as above
# Summary of the method: as §1
row,Binder,SPOT peptide array binding signal intensity
1,B1,1
2,B2,14
3,B3,66.5

# Biological target: SpBzz1-D1
# Assay: as above
# Summary of the method: as §1
row,Binder,SPOT peptide array binding signal intensity
1,B1,286
2,B2,953
3,B3,370

# Biological target: SpBzz1-D2
# Assay: as above
# Summary of the method: as §1
row,Binder,SPOT peptide array binding signal intensity
1,B1,0.25
2,B2,2
3,B3,130

# Biological target: SpCyk3
# Assay: as above
# Summary of the method: as §1
row,Binder,SPOT peptide array binding signal intensity
1,B1,≤ 0
2,B2,16
3,B3,6

# Biological target: SpHof1
# Assay: as above
# Summary of the method: as §1
row,Binder,SPOT peptide array binding signal intensity
1,B1,2.75
2,B2,61.2
3,B3,134

# Biological target: SpHof1-2
# Assay: as above
# Summary of the method: as §1
row,Binder,SPOT peptide array binding signal intensity
1,B1,0.625
2,B2,76.2
3,B3,25

# Biological target: SpHof1-3
# Assay: as above
# Summary of the method: as §1
row,Binder,SPOT peptide array binding signal intensity
1,B1,65.5
2,B2,108
3,B3,148

# Biological target: SpHse1
# Assay: as above
# Summary of the method: as §1
row,Binder,SPOT peptide array binding signal intensity
1,B1,11
2,B2,272
3,B3,178

# Biological target: SpLsb1
# Assay: as above
# Summary of the method: as §1
row,Binder,SPOT peptide array binding signal intensity
1,B1,118
2,B2,612
3,B3,61.5

# Biological target: SpLsb4
# Assay: as above
# Summary of the method: as §1
row,Binder,SPOT peptide array binding signal intensity
1,B1,6350
2,B2,5580
3,B3,1750

# Biological target: SpMyo1
# Assay: as above
# Summary of the method: as §1
row,Binder,SPOT peptide array binding signal intensity
1,B1,≤ 0
2,B2,61.5
3,B3,390

# Biological target: SpNbp2
# Assay: as above
# Summary of the method: as §1
row,Binder,SPOT peptide array binding signal intensity
1,B1,2
2,B2,118
3,B3,440

# Biological target: SpPex13
# Assay: as above
# Summary of the method: as §1
row,Binder,SPOT peptide array binding signal intensity
1,B1,3.5
2,B2,224
3,B3,20

# Biological target: SpRvs167
# Assay: as above
# Summary of the method: as §1
row,Binder,SPOT peptide array binding signal intensity
1,B1,1270
2,B2,2200
3,B3,34

# Biological target: SpSla1-D1-D2
# Assay: as above
# Summary of the method: as §1
row,Binder,SPOT peptide array binding signal intensity
1,B1,7
2,B2,68
3,B3,3

# Biological target: SpSla1-D3
# Assay: as above
# Summary of the method: as §1
row,Binder,SPOT peptide array binding signal intensity
1,B1,15
2,B2,173
3,B3,2
